High-throughput results (PubChem BioAssay)
FEN1 inhibitor: blocks human flap endonuclease 1; P39748; Recombinant FEN1 flap cleavage, fluorescence, 15 min; Potency, µM (series often up to 114 µM), inactives show at the highest dose activity change, negative = inhibition, actives largely listed as inhibitors; 390,000 compounds, 0.35% hits; also: potency is read from the fitted curve at half-maximal effect; % is scaled to controls: 0 for no effect and ±100 for the full control effect; nearly all actives have a fitted effect of over 65% in size
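Enzyme 10 nM, 15 min RT preincubation with compound; start with substrate 50 nM final; reads at 0 and 15 min; qHTS titration, four-parameter Hill fit.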
PI5P4Ka inh: blocks human PI5P4K alpha kinase activity | PI5P4Kalpha enzyme, ADP-Glo luminescence, 60 min; stronger effect = lower value | max response, % | 330,000 compounds, 1.2% hits | AID 652105; active = max response of -50% or lower; inconclusive = between -30% and -50%; inactive = -30% or higher; also: value at the top dose of about 77 µM; % is scaled to controls: 0 for no effect and ±100 for the full control effect
Target sequence (P48426 whole entry, looked up): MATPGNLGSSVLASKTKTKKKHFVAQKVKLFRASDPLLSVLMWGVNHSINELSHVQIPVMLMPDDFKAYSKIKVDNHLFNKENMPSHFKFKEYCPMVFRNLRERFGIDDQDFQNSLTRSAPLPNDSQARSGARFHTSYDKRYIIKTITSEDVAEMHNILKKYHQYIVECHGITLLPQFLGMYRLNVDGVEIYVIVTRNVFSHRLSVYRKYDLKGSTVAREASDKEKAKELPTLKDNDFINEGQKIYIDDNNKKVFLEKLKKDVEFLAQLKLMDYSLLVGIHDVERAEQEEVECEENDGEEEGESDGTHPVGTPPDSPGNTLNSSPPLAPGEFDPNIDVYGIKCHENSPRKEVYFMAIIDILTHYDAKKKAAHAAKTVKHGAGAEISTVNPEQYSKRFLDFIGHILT
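Compounds were pin-transferred onto PI5P4Kalpha and substrate in HEPES pH 7.4 buffer with EGTA, CHAPS and 5% DMSO. ATP (5 microM final) started the reaction, which ran 60 minutes at room temperature before ADP-Glo detection.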
TCR act: activators of T cell receptors | primary human leukocytes, anti-CD3, IL-2 HTRF, 48 h | Potency, µM (titrated, usually from 9.22 µM), inactives show at the top dose activation of IL-2 secretion, actives largely listed as activators | 330,000 tested, under 10 active; also: % of control where 0% means no effect
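48 hr co-incubation of compounds, a-CD3 beads and primary human leukocytes; IL-2 quantified homogeneously by HTRF with anti-IL-2 K and d2 conjugates.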
PLK1 PBD block: blocks phosphopeptide binding to human PLK1 polo-box domain | AID 720504 | Potency, µM, for the others: max response, negative = inhibition, actives largely listed as inhibitors | Plk1 PBD binding of FITC phosphopeptide, fluorescence polarization | 360,000 compounds, 2.8% hits; also: potency is read from the fitted curve at half-maximal effect; series mostly up to about 57 µM; % is scaled to controls: 0 for no effect and ±100 for the full control effect; nearly all actives have a fitted effect of over 65% in size
VDR inhibitor: vitamin D3 receptor (human) inhibition | P11473 | VDR-SRC2-3 peptide fluorescence polarization, 2 h | Potency, µM, for the others: max response, negative = inhibition, most hits filed as inhibitors | 400,000 compounds, 0.93% hits | AID 504847; also: potency is read from the fitted curve at half-maximal effect; % is scaled to controls: 0 for no effect and ±100 for the full control effect
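FP read-out; VDR + SRC2-3 coactivator peptide; 23 nl compound by pintool; 2 h RT incubation; reagents held at 4 deg C, protected from light.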
WRN helicase inh: inhibitors of human WRN helicase. Q14191. WRN helicase unwinding, fluorescent forked duplex, kinetic. Potency, µM (series often up to 114 µM), for the others: at the highest dose activity change, negative = inhibition, hits mostly inhibitors. 360,000 compounds, 0.46% hits. AID 651768; also: potency is read from the fitted curve at half-maximal effect; % is scaled to controls: 0 for no effect and ±100 for the full control effect; nearly all actives have a fitted effect of over 55% in size
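WRN at 20 nM final preincubated with compound 15 min at room temperature; reaction started with 100 nM fluorophore/quencher forked duplex oligonucleotide and 2 mM ATP final. Unwinding followed kinetically by red fluorescence (ex 525, em 598 nm).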
Numbers without * were called inactive; u = inconclusive; x = not tested or not shown; [ ] = dose if it differs, or a comment. Only some compounds are listed: those with a hit (about 3.7% of all), similar ones and a draw of the others. Unless noted, calls follow the shape of the dose curve; as a rule, active = well fitted curve in the direction sought with a large enough effect; inconclusive = small, poorly fitted or top-dose-only effect, or another doubt; inactive = no such curve, though single readings can be large; an effect the other way counts as inactive or inconclusive.

SMILES	FEN1 inhibitor	PI5P4Ka inh	TCR act	PLK1 PBD block	VDR inhibitor	WRN helicase inh
CC(C)CN(CC(C)C)c1ccc(/C=C/c2ccnc3ccccc23)cc1	-6%	x	x	x	x	x
CC(C)=C1C(=O)NN(c2ccc(F)c(Cl)c2)C1=O	-19%	x	x	-14%	-2%	u
COc1ccc(Cl)cc1-c1ccc(C(=O)O)o1	x	x	x	x	112µM*	x
CC(C)c1ccc(NC(=O)c2cc3c(s2)-c2ccccc2SC3)cc1	-23%	x	x	x	5%	x
CN1CCC/C1=C1/C(=O)N(c2ccccc2)N=C1NC(=O)Nc1cccc(Cl)c1	u	u	3%	3.8µM*	u	7%
N#CCC(=O)N/N=C/c1coc2ccccc2c1=O	-5%	-86*	-1%	-10%	-14%	-13%[11.6 µM]
C#CCOCCOCCOCCNc1nc(N2CCN(C(=O)[C@H](CCCCN)n3cc([C@@H](N)C(C)CC)nn3)CC2)nc(N2CCN(C(=O)[C@H](Cc3cc4ccccc4[nH]3)n3cc([C@@H](N)C(C)CC)nn3)CC2)n1 (some centres not stated)	-9%	-57*	-4%	-2%	-1%	u
CN(Cc1ccccc1F)Cc1cc(=O)oc2cc(O)c(Cl)cc12	-5%	-63*	-4%	-20%	12%	-10%
O=C(c1cnc(N2CCOCC2)c2ccccc12)N1CCN(c2ccccc2F)CC1	-8%	x	x	x	-8%	x
COC(=O)COc1cccc(NC(=O)c2ccc(Cl)cc2)c1	-4%	1	3%	30µM*	u	5%
O=C(CCN1CCCCC1)c1ccc2c(c1)OCO2	10%	-2	-5%	u	45µM*	u
COCCOC(=O)/C(=C/c1ccc(OC(=O)c2ccccc2)cc1)C(C)=O	31%	0	0%	21µM*	22µM*	-30%
C=C(/C=C/c1ccc(N(C)C)cc1)c1nc2ccccc2s1	25µM*	x	x	x	x	x
Cc1cccc(NC(=O)CN2C(=O)c3cccnc3Oc3ccc(Cl)cc32)c1C	5%	x	x	x	-4%	x
O=C(Nc1ccc(N2CCOCC2)cc1N1CCOCC1)c1ccco1	8%	-9	-10%	27µM*	u	7%
COCCNC(=O)/C(C#N)=C/c1cc(Br)c(O)c(OC)c1	-5%	u	-9%	3%	-2%	-17%
C=CCn1nnnc1-c1cccc(Cl)c1	20%	5	-3%	27µM*	-5%	1%[57.1 µM]
COc1ccc(C(C)=O)cc1CC(=O)N(Cc1ccccc1)c1ccccc1	-12%	5	-1%	30µM*	-18%	-3%
COC(=O)c1cc2oc(C)cc2n1Cc1ccc(C)cc1	10%	x	x	x	0%	x
O=NN(Cc1cccnc1)C(=O)NC1CCCCC1	x	0	x	27µM*	x	-2%
CCOC(=O)c1c(NC(=O)CSc2nc(-c3ccc(OC)cc3)cc(C(F)(F)F)n2)sc(C)c1C	-1%	x	x	x	79µM*	x
O=C(NCCc1ccccc1F)C1CCC(=O)N(Cc2ccccc2F)C1 (configuration not stated)	-16%	-14	-2%	27µM*	-17%	-3%
O=c1oc2ccccc2c2oc3cc(O)c(O)cc3c12	45µM*	-64*	-12%	-24%	26%	45µM*
Cc1sc2nc3n(c(=O)c2c1C)CCCS3	1%	0	-7%	-1%	-1%	-3%
O=C(CSc1ccc(-c2ccco2)nn1)NCc1ccc(F)cc1	10%	-27	-4%[46.1 µM]	-16%	-13%	-15%
COC(=O)c1ccc2nc(-c3ccc(C)cc3)c(Cc3ccc(C)cc3)n2c1	x	1	x	1%	x	1%
CC(=O)N(C)c1ccc(N=Cc2cc3c(cc2[N+](=O)[O-])OCO3)cc1	-2%	0	4%	-18%	7%	-3%
COc1ccc(OC)c(CNC(=O)c2cc3c(=O)oc4ccc(C)cc4c3s2)c1	10%	x	x	x	-10%	x
CN(C)CCNC(=O)c1ccc(-n2c(-c3ccccc3)cc3c2CCCC3)cc1	-1%	x	x	x	-6%	x
